TEAD-YAP inh: TEAD-YAP interaction inhibition; HEK-TIYL cells, TEAD-Gal4/YAP UAS-luciferase luminescence; inhibition, % at 9.12 µM; hit rate 1.4% among 640,000; AID 1259422; in the data active means inhibition above about 32%
GPR151 activ: activators of human GPR151. Q8TDV0. PathHunter beta-arrestin GPR151 cells, luminescence. activation, % at 11.2 µM. hit rate 1% among 650,000. AID 1508602; in the data active means activation above about 4.9%
FBW7 activator: activators of human E3 ligase FBW7 | AlphaScreen FBW7–phospho-cyclin E peptide binding, activator screen | normalized activity (activation), % at 26.1 µM | hit rate 0.13% among 650,000 | AID 1259310; in the data active means normalized activity above about 1.9%;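 further: purified mutant Fbw7 with reduced substrate affinity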
MITF primary: blocks human microphthalmia-associated transcription factor; hit rate 0.91% among 650,000; inhibition, % at 2.6 µM; O75030; AlphaScreen MITF homodimerization, bead proximity signal; in the data active means inhibition above about 50%
GPR151 conf act: confirmation of human GPR151 activators; shares compounds with GPR151 activ; GPR151 PathHunter beta-arrestin cells, luminescence, 90 min; % of EA-reagent control over plate median; activation, % at 11.2 µM; 6,700 tested, under 10 active; AID 1508609;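 active means mean percent activation across replicates above the confirmation screen cutoff of 4.91%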
GPR119 counter: activates human GPR119 in a GPR151 counter-screen | AID 1508611 | shares compounds with GPR151 activ | activation, % at 11.2 µM | GPR119 PathHunter beta-arrestin cells, luminescence, 90 min; 0 = compound-well median, 100 = enzyme-acceptor control | hit rate 0.3% among 6,700;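 active means mean percent activation in the counterscreen above 29.09%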;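 further: counterscreen on off-target GPR119 to flag nonselective hits from the GPR151 activator screen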
Target sequence (Q8TDV5 whole entry, looked up): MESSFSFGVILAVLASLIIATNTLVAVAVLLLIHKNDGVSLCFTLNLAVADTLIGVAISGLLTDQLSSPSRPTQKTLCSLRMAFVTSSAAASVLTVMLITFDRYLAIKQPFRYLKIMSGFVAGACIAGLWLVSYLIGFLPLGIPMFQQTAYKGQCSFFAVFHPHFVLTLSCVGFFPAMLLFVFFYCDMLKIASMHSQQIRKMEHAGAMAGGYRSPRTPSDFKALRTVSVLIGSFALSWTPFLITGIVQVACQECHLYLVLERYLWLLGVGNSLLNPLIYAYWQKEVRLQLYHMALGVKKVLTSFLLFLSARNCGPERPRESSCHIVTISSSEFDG
Numbers stand for hits; 0 = inactive; - = not tested or not shown. Shown are actives, neighbours in structure and some others; about 3.5% of the full set was active somewhere.

SMILES	TEAD-YAP inh	GPR151 activ	FBW7 activator	MITF primary	GPR151 conf act	GPR119 counter
O=C(c1cnc(N2CCN(c3ncccn3)CC2)c2ccccc12)N1CCN(c2ccc(F)cc2)CC1	0	0	0	0	-	-
COc1ccc2c(c1)CC(c1nc3ccc(-c4ccncc4)cc3c(=O)[nH]1)CO2 (stereo unspecified)	0	0	0	0	-	-
COc1ccc(S(=O)(=O)N2CCN(c3cccc(Cl)c3Cl)CC2)cc1OC	0	8.3	0	0	0	0
c1cncc(CNc2nc(N3CCC(N4CCOCC4)CC3)nc3c2ncn3-c2ccsc2)c1	0	0	0	0	-	-
NS(=O)(=O)c1ccc(CCNC(=O)C(=O)Nc2ccccc2F)cc1	0	7.1	0	0	0	0
O=C(COc1ccc(Cl)cc1Cl)Nc1nnc(-c2ccccn2)o1	0	0	0	0	-	-
Cc1ccc(OCC(=O)Nc2ccncc2)cc1C	0	4.9	0	0	0	0
CCn1c(=NC(=O)c2ccco2)sc2cc3c(cc21)OCCO3	0	5.7	0	0	0	0
COc1ccc(N=Cc2c(O)[nH]c(=S)[nH]c2=O)cc1OC	0	7.2	0	0	0	0
N=c1sc2c(n1CC(=O)c1ccc(I)cc1)CCCC2	0	0	0	0	-	-
COc1ccc(Cc2noc(-c3cc(-c4ccc(Cl)cc4)nc4ccccc34)n2)cc1	0	0	0	0	-	-
CC1CN(CC(=O)N2CCN(Cc3ccccn3)CC2)Cc2cc(Cl)ccc2O1 (stereo unspecified)	0	0	0	0	-	-
Cc1nc2cc(-c3cccc(F)c3)nn2c(NCCN)c1C	0	5.2	0	0	0	0
O=[N+]([O-])c1cc2c(cc1[N+](=O)[O-])NCC2	0	0	0	0	-	-
O=C(c1c(F)cccc1Cl)N(c1ccccc1)C1C=CS(=O)(=O)C1 (stereo unspecified)	0	0	0	0	-	-
CCOC(=O)c1ccc(NC(=O)COc2ccc(CC)cc2)cc1	0	4.9	0	0	0	0
Clc1cccc(-c2cnc3ccc(NCc4ccccn4)nn23)c1	0	0	0	0	-	-
O=S(=O)(Nc1nc2ccc(S(=O)(=O)N3CCCCC3)cc2s1)c1ccccc1	0	5.3	0	0	0	0
NNC(=O)c1cc(-c2ccc(O)cc2)nc2ccc(Br)cc12	0	0	0	0	-	-
CCOC(=O)C(C)N1C(=O)S/C(=C/c2cc(Cl)cc(OC)c2O)C1=O (stereo unspecified)	0	6.7	0	0	0	0
O=C(NCC1CCCO1)C1CCC(Cn2c(SCC(=O)N3CCN(c4ccccc4)CC3)nc3ccccc3c2=O)CC1 (stereo unspecified)	0	0	0	0	-	-
COc1ccc(S(=O)(=O)Nc2cccc3c([N+](=O)[O-])cccc23)cc1OC	0	6.0	0	0	0	0
CC(=O)c1ccc(NC(=S)NCC2CCCO2)cc1 (stereo unspecified)	0	5.4	0	0	0	0
Cc1cc(S(=O)(=O)N2CCN(c3ccccc3O)CC2)c(C)s1	0	0	0	0	-	-
CCOc1ccccc1NC(=O)C(=O)N/N=C/c1cccc(Cl)c1Cl	0	0	0	0	-	-
SMILES	TEAD-YAP inh	GPR151 activ	FBW7 activator	MITF primary	GPR151 conf act	GPR119 counter
CCOC(=O)Nc1ccc(I)cc1	0	0	0	0	-	-
Cc1ccc(NC(=O)C(CC(=O)O)C2CCCO2)cc1 (stereo unspecified)	0	19	0	0	0	0
Cn1c(C(F)(F)F)nc2c1cc(Br)c[n+]2C	0	0	0	0	-	-
COC(=O)c1ccc(COC(=O)c2cc[n+]([O-])cc2)cc1	0	0	0	0	-	-
O=C(Cc1ccc([N+](=O)[O-])cc1)Nc1ccc2c(c1)oc1ccccc12	0	0	0	0	-	-
Cn1c2c(c(=O)n(C)c1=O)C(c1ccccc1Cl)CC(=O)N2 (stereo unspecified)	0	8.6	0	0	0	0
Cc1ccccc1COc1cccc2ccc(N3CCN(C(=O)c4ccco4)CC3)nc12	0	0	0	0	-	-
Cc1ccc(-c2nc3ccccc3s2)cc1NC(=O)c1cccc(I)c1	0	0	0	0	-	-
O=C(CSc1nc2ccccc2s1)NCc1ccco1	0	6.1	0	0	0	0
C/C(=C\c1ccccc1)C(=O)NCCc1ccccc1	0	15	0	0	0	0
